According to the supplement of paper PMC9694430:

Tests used:
Assay in all cases: thermal shift delta Tm vs DMSO control; higher = stronger stabilization (binding)
Details in all cases: 12.5 µM; protein concentration 2 µM
[1] = system: LOC_OS01G57100-cb003
Method in brief: (§1)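 The melting temperature shift given here is a triplicate mean, measured against protein that received only DMSO. Melting temperatures came from Boltzmann fits of differential scanning fluorimetry data on E. coli-expressed, purified rice kinase domain constructs. Each 19.5 μl well contained 2 μM kinase, 100 mM potassium phosphate pH 7.5, 150 mM NaCl, 10% glycerol, 5 × SYPRO Orange and compound in DMSO. Plates were scanned from 25°C to 95°C at 0.05°C/s.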

[2] = system: LOC_OS01G60330-cb001
Method in brief: as §1

[3] = system: LOC_OS01G60700-cb002
Method in brief: as §1

[4] = system: LOC_OS01G63280-cb003
Method in brief: as §1

[5] = system: LOC_OS01G67340-cb003
Method in brief: as §1

[6] = system: LOC_OS01G70970-cb002
Method in brief: as §1

[7] = system: LOC_OS02G07810-cb001
Method in brief: as §1

[8] = system: LOC_OS02G08530-cb003
Method in brief: as §1

[9] = system: LOC_OS02G14120-cb001
Method in brief: as §1

[10] = system: LOC_OS02G17970-cb001
Method in brief: as §1

Compound: CC1=C(C(=O)Nc2cc3cn[nH]c3cc2F)C(c2ccc(C(F)(F)F)cc2)CC(=O)N1 (stereo not given)
- thermal shift delta Tm [1]: 1.21 °C
- thermal shift delta Tm [2]: 0.48 °C
- thermal shift delta Tm [3]: 0.2 °C
- thermal shift delta Tm [4]: 2.09 °C
- thermal shift delta Tm [5]: -0.48 °C
- thermal shift delta Tm [6]: 0.04 °C
- thermal shift delta Tm [7]: 0.72 °C
- thermal shift delta Tm [8]: 0.55 °C
- thermal shift delta Tm [9]: 0.25 °C
- thermal shift delta Tm [10]: 0.19 °C

Compound: CN(C)Cc1cccc(N/C(=C2\C(=O)Nc3cc(C(N)=O)ccc32)c2ccccc2)c1
- thermal shift delta Tm [1]: 0.28 °C
- thermal shift delta Tm [2]: 1.3 °C
- thermal shift delta Tm [3]: 0.57 °C
- thermal shift delta Tm [4]: 0.43 °C
- thermal shift delta Tm [5]: 0.19 °C
- thermal shift delta Tm [6]: 0.87 °C
- thermal shift delta Tm [7]: 0.75 °C
- thermal shift delta Tm [8]: 1.55 °C
- thermal shift delta Tm [9]: 1.2 °C
- thermal shift delta Tm [10]: 0.67 °C

Compound: O=S(=O)(c1cccc2c(I)cccc12)N1CCCNCC1
- thermal shift delta Tm [1]: 0.91 °C
- thermal shift delta Tm [2]: -0.01 °C
- thermal shift delta Tm [3]: 0 °C
- thermal shift delta Tm [4]: 0.2 °C
- thermal shift delta Tm [5]: 0 °C
- thermal shift delta Tm [6]: 0.35 °C
- thermal shift delta Tm [7]: 0.33 °C
- thermal shift delta Tm [8]: 0.35 °C
- thermal shift delta Tm [9]: 0.9 °C
- thermal shift delta Tm [10]: 0.24 °C

Compound: CC(C)(CCCCCC(O)CCCCCC(C)(C)C(=O)O)C(=O)O
- thermal shift delta Tm [1]: -0.51 °C
- thermal shift delta Tm [2]: 1.18 °C
- thermal shift delta Tm [3]: 0.87 °C
- thermal shift delta Tm [4]: -0.01 °C
- thermal shift delta Tm [5]: 0.52 °C
- thermal shift delta Tm [6]: 0.21 °C
- thermal shift delta Tm [7]: 0.4 °C
- thermal shift delta Tm [8]: 0.32 °C
- thermal shift delta Tm [9]: 0.05 °C
- thermal shift delta Tm [10]: 0.59 °C

Compound: CCS(=O)(=O)c1cccc(-c2cc(C(=O)NC3CCN(C)CC3)c(C)c3[nH]c4ncc(C)cc4c23)c1
- thermal shift delta Tm [1]: 1.61 °C
- thermal shift delta Tm [2]: 3.88 °C
- thermal shift delta Tm [3]: 0.41 °C
- thermal shift delta Tm [4]: -0.02 °C
- thermal shift delta Tm [5]: 0.99 °C
- thermal shift delta Tm [6]: 6.38 °C
- thermal shift delta Tm [7]: 0.49 °C
- thermal shift delta Tm [8]: 4.38 °C
- thermal shift delta Tm [9]: 10.6 °C
- thermal shift delta Tm [10]: 0.54 °C

Compound: CN1CCN(S(=O)(=O)c2ccc(-c3cnc(N)c(C(=O)Nc4cccnc4)n3)cc2)CC1
- thermal shift delta Tm [1]: 1.13 °C
- thermal shift delta Tm [2]: 1.53 °C
- thermal shift delta Tm [3]: 1.31 °C
- thermal shift delta Tm [4]: 0.13 °C
- thermal shift delta Tm [5]: 0.5 °C
- thermal shift delta Tm [6]: 1.05 °C
- thermal shift delta Tm [7]: 0.28 °C
- thermal shift delta Tm [8]: 1.13 °C
- thermal shift delta Tm [9]: 2.21 °C
- thermal shift delta Tm [10]: -0.31 °C

Compound: Cc1[nH]c(/C=C2\C(=O)Nc3ccc(S(=O)(=O)Cc4c(Cl)cccc4Cl)cc32)c(C)c1C(=O)N1CCC[C@@H]1CN1CCCC1
- thermal shift delta Tm [1]: 1.04 °C
- thermal shift delta Tm [2]: 1.52 °C
- thermal shift delta Tm [3]: 0.53 °C
- thermal shift delta Tm [4]: 0.78 °C
- thermal shift delta Tm [5]: 0.73 °C
- thermal shift delta Tm [6]: 0.57 °C
- thermal shift delta Tm [7]: 0.8 °C
- thermal shift delta Tm [8]: 3.7 °C
- thermal shift delta Tm [9]: 7.86 °C
- thermal shift delta Tm [10]: 0.39 °C

Compound: Cc1c(CN2CCN(C(=O)[C@H](C)O)CC2)sc2c(N3CCOCC3)nc(-c3cnc(N)nc3)nc12 [Apitolisib (GDC-0980, RG7422)]
- thermal shift delta Tm [1]: 0.9 °C
- thermal shift delta Tm [2]: 0.98 °C
- thermal shift delta Tm [3]: 0.46 °C
- thermal shift delta Tm [4]: 0.4 °C
- thermal shift delta Tm [5]: 0.25 °C
- thermal shift delta Tm [6]: 0.37 °C
- thermal shift delta Tm [7]: 1.43 °C
- thermal shift delta Tm [8]: 1.01 °C
- thermal shift delta Tm [9]: 0.42 °C
- thermal shift delta Tm [10]: 1.03 °C

Compound: COc1cc(Nc2ncc(F)c(Nc3ccc4c(n3)NC(=O)C(C)(C)O4)n2)cc(OC)c1OC
- thermal shift delta Tm [1]: 4.83 °C
- thermal shift delta Tm [2]: 4.41 °C
- thermal shift delta Tm [3]: 0.57 °C
- thermal shift delta Tm [4]: 0.28 °C
- thermal shift delta Tm [5]: 0.45 °C
- thermal shift delta Tm [6]: 2.5 °C
- thermal shift delta Tm [7]: 0.41 °C
- thermal shift delta Tm [8]: 4 °C
- thermal shift delta Tm [9]: 12.4 °C
- thermal shift delta Tm [10]: 0.45 °C

Compound: C=CC(=O)Nc1cccc(Sc2nc(Nc3ccc(N4CCN(C)CC4)cc3)ncc2Cl)c1
- thermal shift delta Tm [1]: -1.98 °C
- thermal shift delta Tm [2]: 1.15 °C
- thermal shift delta Tm [3]: 0.75 °C
- thermal shift delta Tm [4]: 0.45 °C
- thermal shift delta Tm [5]: 0.87 °C
- thermal shift delta Tm [6]: 7.21 °C
- thermal shift delta Tm [7]: 0.82 °C
- thermal shift delta Tm [8]: 2.38 °C
- thermal shift delta Tm [9]: 6.55 °C
- thermal shift delta Tm [10]: 0.58 °C

Compound: NC(=O)Nc1cc(-c2cccc(F)c2)sc1C(=O)N[C@H]1CCCNC1
- thermal shift delta Tm [1]: 4.78 °C
- thermal shift delta Tm [2]: 1.93 °C
- thermal shift delta Tm [3]: 0.65 °C
- thermal shift delta Tm [4]: 0.86 °C
- thermal shift delta Tm [5]: 0.78 °C
- thermal shift delta Tm [6]: 1.89 °C
- thermal shift delta Tm [7]: 1.56 °C
- thermal shift delta Tm [8]: 5.46 °C
- thermal shift delta Tm [9]: 8.74 °C
- thermal shift delta Tm [10]: 0.89 °C

Compound: CONC(=O)c1ccccc1Nc1cc(Nc2cc(C)nn2C(C)C)ncc1Cl
- thermal shift delta Tm [1]: 0.63 °C
- thermal shift delta Tm [2]: 0.07 °C
- thermal shift delta Tm [3]: 0.19 °C
- thermal shift delta Tm [4]: 0.5 °C
- thermal shift delta Tm [5]: 0.98 °C
- thermal shift delta Tm [6]: 1.15 °C
- thermal shift delta Tm [7]: -0.17 °C
- thermal shift delta Tm [8]: 1.79 °C
- thermal shift delta Tm [9]: 3.22 °C
- thermal shift delta Tm [10]: 0.4 °C

Compound: CCn1c2ccccc2c2cc(Nc3ccnc(NCCCN4CCOCC4)n3)ccc21
- thermal shift delta Tm [1]: 0.92 °C
- thermal shift delta Tm [2]: 1.04 °C
- thermal shift delta Tm [3]: 0.87 °C
- thermal shift delta Tm [4]: 0.29 °C
- thermal shift delta Tm [5]: 0.51 °C
- thermal shift delta Tm [6]: 0.28 °C
- thermal shift delta Tm [7]: 0.54 °C
- thermal shift delta Tm [8]: 1.04 °C
- thermal shift delta Tm [9]: -0.17 °C
- thermal shift delta Tm [10]: 0.22 °C

Compound: C=CC(=O)Nc1cccc(Nc2nc(Nc3ccc(Oc4ccnc(C(=O)NC)c4)cc3)ncc2F)c1
- thermal shift delta Tm [1]: 2.13 °C
- thermal shift delta Tm [2]: 6.9 °C
- thermal shift delta Tm [3]: 1.08 °C
- thermal shift delta Tm [4]: 0.49 °C
- thermal shift delta Tm [5]: 0.92 °C
- thermal shift delta Tm [6]: 1.63 °C
- thermal shift delta Tm [7]: 0.76 °C
- thermal shift delta Tm [8]: 2.72 °C
- thermal shift delta Tm [9]: 6.96 °C
- thermal shift delta Tm [10]: 0.81 °C

Compound: O=C(NOCC(O)CO)c1cc(Br)c(F)c(F)c1Nc1ccc(I)cc1F (stereo not given)
- thermal shift delta Tm [1]: 2.4 °C
- thermal shift delta Tm [2]: 2.2 °C
- thermal shift delta Tm [3]: 1.6 °C
- thermal shift delta Tm [4]: 1.18 °C
- thermal shift delta Tm [5]: 0.03 °C
- thermal shift delta Tm [6]: 0.55 °C
- thermal shift delta Tm [7]: 2.41 °C
- thermal shift delta Tm [8]: 1.08 °C
- thermal shift delta Tm [9]: 1.22 °C
- thermal shift delta Tm [10]: 2.02 °C

Compound: O=C(O)c1ccc(-c2c[nH]c3ncc(-c4ccccc4)cc23)cc1C1CCCC1
- thermal shift delta Tm [1]: 1.09 °C
- thermal shift delta Tm [2]: -0.77 °C
- thermal shift delta Tm [3]: -3.79 °C
- thermal shift delta Tm [4]: 2.57 °C
- thermal shift delta Tm [5]: 4.86 °C
- thermal shift delta Tm [6]: 6.62 °C
- thermal shift delta Tm [7]: 0.4 °C
- thermal shift delta Tm [8]: 4.81 °C
- thermal shift delta Tm [9]: 10.7 °C
- thermal shift delta Tm [10]: -1.49 °C

Compound: C#Cc1cccc(Nc2ncnc3cc(OCCOC)c(OCCO)cc23)c1
- thermal shift delta Tm [1]: 0.15 °C
- thermal shift delta Tm [2]: 0.3 °C
- thermal shift delta Tm [3]: 0.24 °C
- thermal shift delta Tm [4]: -0.13 °C
- thermal shift delta Tm [5]: -0.22 °C
- thermal shift delta Tm [6]: 0.5 °C
- thermal shift delta Tm [7]: 1.32 °C
- thermal shift delta Tm [8]: 1.16 °C
- thermal shift delta Tm [9]: 4.33 °C
- thermal shift delta Tm [10]: -0.01 °C

Compound: COc1cc2c(c(OC)c1OC)-c1c(cc3c(c1OC)OCO3)CC(C)C(C)C2 (stereo not given) [Schisandrin B (Sch B)]
- thermal shift delta Tm [1]: 0.61 °C
- thermal shift delta Tm [2]: 0.33 °C
- thermal shift delta Tm [3]: 0.75 °C
- thermal shift delta Tm [4]: 0.34 °C
- thermal shift delta Tm [5]: -0.14 °C
- thermal shift delta Tm [6]: 0.46 °C
- thermal shift delta Tm [7]: 0.64 °C
- thermal shift delta Tm [8]: 0.6 °C
- thermal shift delta Tm [9]: 0.07 °C
- thermal shift delta Tm [10]: 0.95 °C

Compound: O=c1cc(-c2ccccc2)oc2c(O)c(O)ccc12 [7,8-Dihydroxyflavone]
- thermal shift delta Tm [1]: 5.23 °C
- thermal shift delta Tm [2]: -0.01 °C
- thermal shift delta Tm [3]: 3.2 °C
- thermal shift delta Tm [4]: 1.34 °C
- thermal shift delta Tm [5]: 0.96 °C
- thermal shift delta Tm [6]: -0.06 °C
- thermal shift delta Tm [7]: 2.73 °C
- thermal shift delta Tm [8]: 1.59 °C
- thermal shift delta Tm [9]: 0.71 °C
- thermal shift delta Tm [10]: 3.29 °C

Compound: O=C(/C=C/c1ccc2ccccc2n1)c1ccncc1
- thermal shift delta Tm [1]: 1.22 °C
- thermal shift delta Tm [2]: 1.35 °C
- thermal shift delta Tm [3]: 0.05 °C
- thermal shift delta Tm [4]: 1.12 °C
- thermal shift delta Tm [5]: 0.62 °C
- thermal shift delta Tm [6]: 0.59 °C
- thermal shift delta Tm [7]: 0.02 °C
- thermal shift delta Tm [8]: 2.02 °C
- thermal shift delta Tm [9]: 2.08 °C
- thermal shift delta Tm [10]: 1.05 °C

Compound: CC1(C)C=Cc2c(ccc3c2OC[C@@H](c2ccc(O)cc2O)C3)O1 [Glabridin]
- thermal shift delta Tm [1]: 0.87 °C
- thermal shift delta Tm [2]: 2.93 °C
- thermal shift delta Tm [3]: -0.87 °C
- thermal shift delta Tm [4]: 3.61 °C
- thermal shift delta Tm [5]: 0.86 °C
- thermal shift delta Tm [6]: 1.29 °C
- thermal shift delta Tm [7]: -0.38 °C
- thermal shift delta Tm [8]: 0.24 °C
- thermal shift delta Tm [9]: 0.34 °C
- thermal shift delta Tm [10]: 0.51 °C
